Among the data in the supplement of paper PMC10503962 are mean motility score values, retold here.

In the assay the test system is Trichuris muris adult worms. The experiment in a line: mean motility score (Paragon pixel variance) of adult worms (arbitrary units); higher = more motile worms, i.e. less anthelmintic effect; extreme values may be limits of the assay. The conditions noted are these: 100 µM; 24 h. In a few lines:
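Each drug was tested with three worms in three wells, run over three separate occasions and vehicle and positive controls included. The worms were single adult Trichuris muris from infected NOD SCID mice, held for 24 h at 37°C and 5% CO2 in 100 μL RPMI-1640 with antibiotics and drug at 100 μM (1% v/v DMSO) in 96-well plates. Motility score was derived by Paragon pixel-variance analysis of films from an automated phenotyping platform and averaged over replicate wells.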
As to `O=C(O)COc1ccc(C(=O)c2cccs2)c(Cl)c1Cl` [ticrynafen], the mean motility score is 3440. As for `CCC(NC(C)C)C(O)c1ccc(O)c2nc(O)ccc12.Cl` (stereo not drawn) [procaterol hydrochloride], the figure is 2060; as for `Nc1ncn([C@@H]2O[C@H](CO)[C@@H](O)[C@H]2O)c(=O)n1` [azacitidine], 4300; as for `NCCCC[C@H](N[C@@H](CCc1ccccc1)C(=O)O)C(=O)N1CCC[C@H]1C(=O)O` [lisinopril], 1970.

For `CCN(CC)CCNC(=O)c1cc(Cl)c(N)cc1OC` [metoclopramide], the mean motility score is 3210.

Molecule `Clc1ccc(COC(Cn2ccnc2)c2ccc(Cl)cc2Cl)c(Cl)c1` (stereo not drawn) [miconazole] yielded a mean motility score of 122. As for `Cc1cn(-c2cc(NC(=O)c3ccc(C)c(Nc4nccc(-c5cccnc5)n4)c3)cc(C(F)(F)F)c2)cn1` [nilotinib], the figure is 2370; as for `CCCCOc1cc(C(=O)NCCN(CC)CC)c2ccccc2n1` [dibucaine], 2070; as for `C#C[C@]1(O)CC[C@H]2[C@@H]3CCc4cc(O)ccc4[C@H]3CC[C@@]21C` [ethinyl estradiol], 3320.

Molecule `COC(=O)[C@H](c1ccccc1Cl)N1CCc2sccc2C1` [clopidogrel] registered a mean motility score of 2110. `Nc1ncnc2c1ncn2[C@@H]1O[C@H](COP(=O)(O)O)[C@@H](O)[C@H]1O` [adenosine phosphate] returned a mean motility score of 4280.

For the molecule `CS(=O)(=O)CCNCc1ccc(-c2ccc3ncnc(Nc4ccc(OCc5cccc(F)c5)c(Cl)c4)c3c2)o1` [lapatinib], the mean motility score came to 999. As for `OCCO` [ethylene glycol], the figure is 3150; as for `CCOc1ccc2ccccc2c1C(=O)N[C@@H]1C(=O)N2[C@@H]1SC(C)(C)[C@@H]2C(=O)[O-].O.[Na+]` [nafcillin sodium monohydrate], 3570; as for `CN1CCN(C2=Nc3cc(Cl)ccc3Nc3ccccc32)CC1` [clozapine], 2870. As for `CN(C/C=C/C#CC(C)(C)C)Cc1cccc2ccccc12` [terbinafine], the figure is 4560; as for `CN1CCN(CCCN2c3ccccc3Sc3ccc(C(F)(F)F)cc32)CC1.Cl.Cl` [trifluoperazine dihydrochloride], 0; as for `OCC(S)CS` (stereo not drawn) [dimercaprol], 1550. As for `CCc1nc(N)nc(N)c1-c1ccc(Cl)cc1` [pyrimethamine], the figure is 2930; as for `COC1=C(OC)C(=O)C(C/C=C(\C)CC/C=C(\C)CC/C=C(\C)CC/C=C(\C)CC/C=C(\C)CC/C=C(\C)CC/C=C(\C)CC/C=C(\C)CC/C=C(\C)CCC=C(C)C)=C(C)C1=O` [ubidecarenone], 2770. Regarding `Nc1ccc(S(=O)(=O)Nc2ncccn2)cc1` [sulfadiazine], the mean motility score was determined as 2030. Regarding `CC1(C)S[C@@H]2[C@H](NC(=O)COc3ccccc3)C(=O)N2[C@H]1C(=O)O` [penicillin V], the mean motility score amounted to 1470. `CCOC(=O)Nc1ccc2c(c1)N(C(=O)CCN1CCOCC1)c1ccccc1S2.Cl` [moricizine hydrochloride] gave a mean motility score of 5. In turn, `CS(=O)(=O)c1cccc(C[C@H](NC(=O)c2c(Cl)cc3c(c2Cl)CCN(C(=O)c2ccc4ccoc4c2)C3)C(=O)O)c1` [lifitegrast] showed a mean motility score of 3490. The molecule `CCCCCCCCCCCCCCCCOP(=O)([O-])OCC[N+](C)(C)C` [miltefosine] showed a mean motility score of 2810. Under `COc1cccc2c1C(=O)c1c(O)c3c(c(O)c1C2=O)C[C@@](O)(C(=O)CO)C[C@@H]3O[C@H]1C[C@H](N)[C@H](O)[C@H](C)O1` [doxorubicin] stands 2090; under `CC(C)NCC(O)COc1cccc2ccccc12.Cl` (stereo not drawn) [propranolol hydrochloride], 4260. Under `FC(F)(F)C(F)(F)C(F)(F)C(F)(F)C(F)(F)C(F)(F)C(F)(F)C(F)(F)Br` [perflubron] stands 1630.

The molecule `CC(=O)Oc1ccc(C(c2ccc(OC(C)=O)cc2)c2ccccn2)cc1` [bisacodyl] had a mean motility score of 2870. `COc1cc2nccc(Oc3ccc(NC(=O)C4(C(=O)Nc5ccc(F)cc5)CC4)cc3)c2cc1OC` [cabozantinib] gave a mean motility score of 3950. Regarding `COc1ccc(Cl)cc1C(=O)NCCc1ccc(S(=O)(=O)NC(=O)NC2CCCCC2)cc1` [glyburide], the mean motility score was 2300. For the molecule `CCCCC1C(=O)N(c2ccccc2)N(c2ccccc2)C1=O` [phenylbutazone], the mean motility score was determined as 1530. Take `Nc1ccc(S(=O)(=O)Nc2ccnn2-c2ccccc2)cc1` [sulfaphenazole]: the mean motility score was 3280.
